Rows were chosen to be rich in hits. Some 2.2% of all compounds tested hit in one or more screens of this group.
BaF3 tox: counter-screen for JAK2V617F inhibitors: parental Ba/F3 viability inhibitors; inhibition, % at 5.6 µM; AID 1486; CellTiter-Glo ATP luminescence; hit rate 1.1% among 220,000;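 active means inhibition above a per-campaign cutoff, the mean inhibition of all tested compounds plus 3 SD, cut at about 27% in these data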
Ba/F3 V617F tox: reduce viability of Ba/F3 cells dependent on JAK2V617F; Ba/F3 EpoR-JAK2V617F viability, ATP luminescence; inhibition, % at 5.6 µM; hit rate 1.1% among 220,000; AID 1446;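 active means inhibition above the campaign mean plus 3 SD over all tested compounds, cut at about 24% in these data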;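 further: cytokine-independent growth of Ba/F3 cells driven by EpoR plus mutant JAK2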
aSyn UTR inh: MLPCN primary screen, SNCA 5' untranslated region; alpha-synuclein 5'UTR reporter, inhibitor activity; inhibition, % (tested at 7.5 µM); hit rate 0.82% among 300,000; AID 1813; in the data active means inhibition above about 60%;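 further: H4 neuroglioblastoma cells stably carrying SNCA 5'UTR luciferase fusion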
KLF5 inh: kruppel-like factor 5 inhibition | DLD-1 KLF5 promoter-luciferase reporter, luminescence | AID 1700 | inhibition, % at 5 µM | hit rate 0.23% among 290,000;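 active means inhibition above a per-plate limit of that plate's mean compound inhibition plus 3 SD, cut at about 60% in these data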;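 further: higher means less KLF5 promoter-driven luciferase light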
IEC-6 tox-1: kills IEC-6 intestinal cells in KLF5 counter-screen; IEC-6 cytotoxicity, luminescence viability; inhibition, % at 5 µM; hit rate 0.78% among 290,000
APP transl inh: APP translation inhibition | inhibition, % at 2 µM | hit rate 0.82% among 190,000 | SH-SY5Y APP 5'UTR-luciferase reporter, luminescence;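 active means inhibition above a set limit, derived from the sample mean plus 3 SD, cut at about 45% in these data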
KLF5 confirm: confirmation of KLF5 inhibitors | shares compounds with KLF5 inh | DLD-1 KLF5 promoter firefly luciferase reporter, luminescence | inhibition, % at 4 µM | hit rate 79% among 610 | AID 1834;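 active means inhibition above a set limit taken from the earlier primary screen, cut at about 63% in these data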
IEC-6 tox-2: rat IEC-6 cytotoxicity, KLF5 inhibitor counter-screen. shares compounds with KLF5 inh. IEC-6 rat intestinal cells, viability luminescence. inhibition, % at 4 µM. hit rate 56% among 610. AID 1905; in the data active means inhibition above about 23%;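 further: cells exposed to compounds for 48 hours before viability read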
IEC-6 cytotox cf: IEC-6 cytotoxicity, confirmation assay; shares compounds with IEC-6 tox-1; IEC-6 rat intestinal epithelial viability, luminescence; inhibition, % at 5 µM; hit rate 63% among 1,900
Each line names hits and unclear results; the compound was inactive in the other large screens (follow-up assays come after a bar, where shown). Unless noted, no stated cut-off is given here; in the data, active means inhibition above about 22%; inactive means the rest.

O=C1C2C3C=CC(CC3)C2C(=O)N1c1ccc2c(c1)OCO2 (configuration not stated)	none
CSc1nc(N(C)NC(=O)c2ccccc2)c2ccccc2n1	BaF3 tox 69, Ba/F3 V617F tox 69, KLF5 inh 76, IEC-6 tox-1 78, APP transl inh 96 | KLF5 confirm 75 | IEC-6 tox-2 65 | IEC-6 cytotox cf 55
Cc1cc(S(=O)(=O)Nc2ccc(C(=O)NCc3ccncc3)cc2)ccc1F	none (no result: BaF3 tox, Ba/F3 V617F tox, KLF5 inh, IEC-6 tox-1, APP transl inh)
COc1cc2c(c(OC)c1OC)-c1ccc(N(C)CC(OC)OC)c(=O)cc1[C@@H](NC(C)=O)CC2	aSyn UTR inh 84, KLF5 inh 86, IEC-6 tox-1 92 (no result: BaF3 tox, Ba/F3 V617F tox, APP transl inh) | KLF5 confirm 86 | IEC-6 tox-2 61 | IEC-6 cytotox cf 66
COc1ccc(C)cc1Nc1c2c(nc3ccccc13)CCC2	aSyn UTR inh 68, KLF5 inh 62, IEC-6 tox-1 88 (no result: BaF3 tox, Ba/F3 V617F tox, APP transl inh) | KLF5 confirm 87 | IEC-6 tox-2 70 | IEC-6 cytotox cf 55
CCCCCCCCCn1c2c(c(=N)c3c1CCC3)CCCC2	BaF3 tox 93, Ba/F3 V617F tox 102, aSyn UTR inh 90, KLF5 inh 76, IEC-6 tox-1 64 | KLF5 confirm 114 | IEC-6 tox-2 42 | IEC-6 cytotox cf 55
Brc1ccc(-c2nnc3sc(CN4CCC5(CC4)OCCO5)cn23)cc1	none
CCOC(=O)C1=C(C)N=c2s/c(=C\c3ccc(O)c([N+](=O)[O-])c3)c(=O)n2C1c1ccccc1OC (configuration not stated)	none (no result: BaF3 tox, Ba/F3 V617F tox, APP transl inh)
COc1ccc(/C=N/NC(=O)COc2ccccc2-c2ccccc2)cc1	BaF3 tox 76, Ba/F3 V617F tox 76, aSyn UTR inh 70, KLF5 inh 65, IEC-6 tox-1 79, APP transl inh 96 | KLF5 confirm 77 | IEC-6 tox-2 54 | IEC-6 cytotox cf 56
C(=N\Nc1nc2ccccc2[nH]1)/c1ccc2ncccc2c1	BaF3 tox 96, Ba/F3 V617F tox 90, aSyn UTR inh 95, KLF5 inh 62, IEC-6 tox-1 95 (no result: APP transl inh) | KLF5 confirm inactive | IEC-6 tox-2 90 | IEC-6 cytotox cf 85
CSc1nc(N(C)NC(=O)c2ccc(Cl)cc2)c2ccccc2n1	BaF3 tox 78, Ba/F3 V617F tox 80, aSyn UTR inh 93, KLF5 inh 65, IEC-6 tox-1 80, APP transl inh 95 | KLF5 confirm 75 | IEC-6 tox-2 64 | IEC-6 cytotox cf 63
O=C(NC1CCCCC1)C(c1ccncc1)N(C(=O)c1csnn1)c1cccc(F)c1 (configuration not stated)	none (no result: BaF3 tox, Ba/F3 V617F tox, APP transl inh)
O=C(CN1CCN(S(=O)(=O)c2ccccc2)CC1)NCCc1ccccc1	none (no result: BaF3 tox, Ba/F3 V617F tox, APP transl inh)
S=C(Nc1cccc(Cl)c1)N1CCN(Cc2ccccc2)CC1	none
CN(C)C(CNc1ccc(S(C)(=O)=O)cc1[N+](=O)[O-])Cc1ccccc1 (configuration not stated)	none (no result: BaF3 tox, Ba/F3 V617F tox, APP transl inh)
COc1cc(OC)cc(-c2nc3nc(C)c(CCC(=O)NCC(OC)OC)c(C)n3n2)c1	none
O=C(c1ccc(CN2CCc3ccccc3C2)cc1)N1CCN(c2ccccc2)CC1	none
Cc1cc(C(=O)Cn2ncc(Cl)c(Cl)c2=O)c(C)n1CC(F)(F)F	BaF3 tox 79, Ba/F3 V617F tox 44, KLF5 inh 82, IEC-6 tox-1 100, APP transl inh 75 | KLF5 confirm inactive | IEC-6 tox-2 inactive | IEC-6 cytotox cf inactive
O=C(NCCCn1ccnc1)Nc1ccc2c(c1)OCO2	none (no result: BaF3 tox, Ba/F3 V617F tox, APP transl inh)
Cc1cccc(N2CCN(C(=O)c3cccc(N4CCCC4=O)c3)C(C)C2)c1 (configuration not stated)	KLF5 inh 64, IEC-6 tox-1 63 (no result: BaF3 tox, Ba/F3 V617F tox, APP transl inh) | KLF5 confirm 69 | IEC-6 tox-2 36 | IEC-6 cytotox cf 40
Cc1oc(-c2ccc3c(c2)OCCO3)cc1C(=O)NC(Cc1ccccc1)C(=O)O (configuration not stated)	none
CCN(CC)c1ccc(-c2nn3c(-c4n[nH]c5c4CCC5)nnc3s2)cc1	BaF3 tox 78, Ba/F3 V617F tox 75, aSyn UTR inh 72, KLF5 inh 73, IEC-6 tox-1 85, APP transl inh 96 | KLF5 confirm 77 | IEC-6 tox-2 62 | IEC-6 cytotox cf 50
COc1cc2c(c(OC)c1OC)-c1ccc(OC)c(=O)cc1[C@@H](NC(C)=O)CC2	aSyn UTR inh 96, KLF5 inh 79, IEC-6 tox-1 96 (no result: BaF3 tox, Ba/F3 V617F tox, APP transl inh) | KLF5 confirm 88 | IEC-6 tox-2 81 | IEC-6 cytotox cf 83
O=C1OCC2=C1C(c1ccc(F)cc1)c1cc3c(cc1N2)OCO3 (configuration not stated)	Ba/F3 V617F tox 59, KLF5 inh 68, IEC-6 tox-1 77, APP transl inh 95 (no result: aSyn UTR inh) | KLF5 confirm 88 | IEC-6 tox-2 86 | IEC-6 cytotox cf 84
COc1ccc2c(c1)C=Cc1ccccc1O2	none (no result: BaF3 tox, Ba/F3 V617F tox, KLF5 inh, IEC-6 tox-1, APP transl inh)
Cc1cc(C)n(-c2nc3ccccc3c(=O)n2OCC(=O)N(C)C)n1	none
O=C(NC1CC1)C1=C[C@H](c2csc3ccccc23)C[C@H](OCCCCO)O1	none
CC(NS(=O)(=O)c1ccc2c(c1)C(=O)c1cc(S(=O)(=O)NC(C)C(=O)O)ccc1-2)C(=O)O (configuration not stated)	none (no result: BaF3 tox, Ba/F3 V617F tox, APP transl inh)
CCS(=O)(=O)c1ncc(Cl)c(C(=O)Nc2ccc(S(=O)(=O)N(C)c3ccccc3)cc2)n1	aSyn UTR inh 78, KLF5 inh 85, IEC-6 tox-1 101 (no result: BaF3 tox, Ba/F3 V617F tox, APP transl inh) | KLF5 confirm inactive | IEC-6 tox-2 inactive | IEC-6 cytotox cf 28
COc1cc2c(c(OC)c1OC)-c1ccc(OC)c(=O)cc1[C@@H](N(C)CC#CCO)CC2	aSyn UTR inh 87, KLF5 inh 81, IEC-6 tox-1 93 (no result: BaF3 tox, Ba/F3 V617F tox, APP transl inh) | KLF5 confirm 92 | IEC-6 tox-2 75 | IEC-6 cytotox cf 74
O=C(c1cc([N+](=O)[O-])ccc1N1CCOCC1)N1CCN(c2ccccc2)CC1	aSyn UTR inh 91, KLF5 inh 82, IEC-6 tox-1 90 (no result: BaF3 tox, Ba/F3 V617F tox, APP transl inh) | KLF5 confirm 90 | IEC-6 tox-2 73 | IEC-6 cytotox cf 62
O=C(NCCS(=O)(=O)NCc1ccc2c(c1)OCO2)c1ccccc1	none (no result: BaF3 tox, Ba/F3 V617F tox, KLF5 inh, IEC-6 tox-1, APP transl inh)
COc1ccc(CCNC(=O)C2c3ccccc3C(=O)N2CCC(C)C)cc1OC (configuration not stated)	none (no result: BaF3 tox, Ba/F3 V617F tox, APP transl inh)
CSc1ccc(C2C(C(=O)c3ccco3)=C(O)C(=O)N2c2nnc(SC)s2)cc1 (configuration not stated)	none (no result: BaF3 tox, Ba/F3 V617F tox, APP transl inh)
O=C1OCC2=C1C(c1ccc(F)cc1)c1cc3c(cc1N2)OCCO3 (configuration not stated)	BaF3 tox 96, Ba/F3 V617F tox 96, KLF5 inh 98, IEC-6 tox-1 95, APP transl inh 94 (no result: aSyn UTR inh) | KLF5 confirm 92 | IEC-6 tox-2 84 | IEC-6 cytotox cf 86
N#C/C(=C/c1ccc(N2CCOCC2)o1)c1nc2ccccc2[nH]1	none (no result: aSyn UTR inh)
COc1ccc(CC(=O)NCc2ccc(-n3cccc3)cc2)cc1OC	aSyn UTR inh 64, KLF5 inh 71, IEC-6 tox-1 76 (no result: BaF3 tox, Ba/F3 V617F tox, APP transl inh) | KLF5 confirm 72 | IEC-6 tox-2 60 | IEC-6 cytotox cf 58
C/C(=N\NC(=O)c1nnn(-c2nonc2N)c1-c1ccccc1)c1ccccc1O	KLF5 inh 62, IEC-6 tox-1 96 (no result: BaF3 tox, Ba/F3 V617F tox, APP transl inh) | KLF5 confirm 85 | IEC-6 tox-2 63 | IEC-6 cytotox cf 75
